Glioma ERSR ind = ER stress response induction in glioma; U87-MG GRP78 promoter luciferase reporter, 16 h; Potency, µM, for the others: at the top dose activation, hits mostly activators; 0.02% of 420,000 active; AID 602332; further: series mostly up to about 76 µM; % of control where 0% means no effect; nearly all actives have a fitted effect of over 35% in size
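Stably transfected U87-MG human glioma cells carrying a GRP78-based luminescent sensor were seeded at 1000 cells/well, pin-dosed with compounds and incubated 16 h. Luciferase reagent was then added, and end-point luminescence was read after 10 min at room temperature.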
Anesthetic bind = candidate novel general anesthetic via apoferritin binding; P02791; apoferritin/1-aminoanthracene competitive binding, fluorescence; Potency, µM (titrated, usually from 77.5 µM), without a hit: at the top dose activity change, negative = displacement, usual class: inhibitors; 0.074% of 350,000 active; AID 485281; further: on the % scale 0 is the no-effect control and ±100 the full control effect; nearly all actives have a fitted effect of over 20% in size
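Concentration-response curves derived by four-parameter Hill fitting of normalized fluorescence, where compounds displaced 1-AMA from 10 uM horse apoferritin following a brief 10 min room-temperature incubation; propofol titration acted as positive control.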
12-LOX inh = inhibitors of human 12S-lipoxygenase ALOX12; AID 1671190; purified 12hLO, xylenol orange hydroperoxide absorbance; P18054; 1.1% of 580,000 active; Potency, µM (series often up to 108 µM), without a hit: at the highest dose activity change, negative = inhibition, hits mostly inhibitors; further: on the % scale 0 is the no-effect control and ±100 the full control effect
Target sequence (P18054 whole entry, looked up): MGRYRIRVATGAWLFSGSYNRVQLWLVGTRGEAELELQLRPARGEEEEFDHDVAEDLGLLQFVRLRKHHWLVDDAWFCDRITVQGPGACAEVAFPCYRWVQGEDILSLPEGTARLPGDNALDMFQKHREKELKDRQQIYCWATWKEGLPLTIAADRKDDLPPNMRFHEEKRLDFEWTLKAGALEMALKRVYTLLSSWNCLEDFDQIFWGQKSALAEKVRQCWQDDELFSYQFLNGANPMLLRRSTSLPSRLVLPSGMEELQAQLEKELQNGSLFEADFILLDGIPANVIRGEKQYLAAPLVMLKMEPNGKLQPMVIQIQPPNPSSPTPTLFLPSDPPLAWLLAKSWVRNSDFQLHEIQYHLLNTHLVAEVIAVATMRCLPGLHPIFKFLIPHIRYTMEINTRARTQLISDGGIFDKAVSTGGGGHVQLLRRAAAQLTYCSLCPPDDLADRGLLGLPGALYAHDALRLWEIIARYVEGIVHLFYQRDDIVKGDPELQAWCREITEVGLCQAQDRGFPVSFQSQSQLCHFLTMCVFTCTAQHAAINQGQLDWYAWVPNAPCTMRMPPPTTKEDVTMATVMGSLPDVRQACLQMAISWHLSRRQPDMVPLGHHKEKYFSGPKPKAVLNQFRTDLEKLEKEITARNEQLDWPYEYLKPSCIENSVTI
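Hydroperoxide product was detected by ferrous iron/xylenol orange as the 573 to 405 nm absorbance ratio. Arachidonic acid at 40 uM (final) was turned over for 30 min at room temperature by 150 nM human 12hLO, pH 7.0 Hepes buffer, after 15 min compound preincubation.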
Chronic BCR inh = inhibitors of chronic active B-cell receptor signaling; ABC-DLBCL IkBa-CBG/CBR reporter, luminescence ratio, 4 h; Potency, µM (top dose mostly 46.1 µM), without a hit: at the highest dose activity change, negative = inhibition, usual class: inhibitors; 0.05% of 340,000 active; active means well fitted inhibition curve with a large enough effect in the signal ratio, with a control signal flat, not every such curve was filed as active; inconclusive means small, poorly fitted or top-dose-only effect, or effect the other way, or a change in a side signal; the % refers to the signal ratio;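 further: plate controls were basal doxycycline-induced cells for no effect and cells given 10 µM MG132 for full effect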
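Doxycycline induced both beetle luciferases in TMD8 lymphoma cells; IKK-driven degradation limits the IkappaBalpha-fused green signal, while red luminescence normalises for cell number and nonspecific effects. Compounds tested up to 46 uM, 4 hrs.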
Active calls of the source: *; u = inconclusive; x = no result given; ! = not confirmed by another sample; [ ] = another dose, or the depositor's remark. The list is not random: actives were taken first. Their share in the collection is about 1.1%. Unless noted, the call rests on the fitted dose curve; in most records, active means well fitted curve in the direction sought with a large enough effect; inconclusive means small, poorly fitted or top-dose-only effect, or another doubt; inactive means no such curve, though single readings can be large; an effect the other way counts as inactive or inconclusive. Potency means the concentration at half of the fitted maximal effect.

SMILES	Glioma ERSR ind	Anesthetic bind	12-LOX inh	Chronic BCR inh
Cc1ccc(-c2noc(CN3CCCC3c3cccs3)n2)cc1 (configuration not stated)	x	x	-7%	x
O=C(COc1ccccc1)NCCC1CCN(C(=O)Nc2cc(F)cc(F)c2)CC1	x	x	27%	x
CC[C@H]1OC(=O)[C@H](C)C(=O)[C@H](C)[C@@H](O[C@H]2O[C@H](C)C[C@H](N(C)C)[C@@H]2O)[C@](C)(OC)C[C@@H](C)C(=O)[C@H](C)[C@H]2N(CCCCn3cnc(-c4cccnc4)c3)C(=O)O[C@]12C	x	x	4.9µM*	x
Cc1cccc(NCc2ccc(O)c3ncccc23)c1C	-2%	u	5.6µM*	7%
O=C1OC(c2cc(I)c(O)c(I)c2)(c2cc(I)c(O)c(I)c2)c2ccccc21	6%	-13%	10µM*	x
Cc1cc(C(=O)CSc2ncnc3ccccc23)c(C)n1C1CC1	6%	x	16µM*!	0%
Cc1ccc(Nc2cc(C)nc3c(C)c(C)ccc23)cc1	x	x	-18%	x
Cc1ccc(Cc2c[nH]c(=S)s2)cc1	-1%	u	35µM*	u
Cc1nc2c3cccnc3nn2c(C)c1CCC(=O)Nc1cccc(Br)c1	x	x	-27%	x
CC(C)(C)c1ccc(NC(=S)NCc2cccs2)cc1	-2%	134%	32µM*	23%
COc1ccc(Cc2c(-c3ccccc3)nc3ccc(Cl)cn23)c(C)c1	-2%	x	u	x
O=C1NC(=S)SC1=Cc1ccc(Cl)cc1	1%	x	22µM*	x
Cc1cc(C(=O)N(C)C2CCS(=O)(=O)C2)c2ccc(F)cc2n1 (configuration not stated)	x	x	4%	x
O=C(O)COc1ccccc1/C=N/Nc1ccc(S(=O)(=O)Nc2ccc(Cl)cc2)cc1[N+](=O)[O-]	-3%	u	32µM*	7%
CC(=O)Nc1cc(-c2ccccc2)cn2c(-c3ccc(F)c(Cl)c3)cnc12	4%	x	u	x
CC(C)OCCCNC(=S)NC1CCCC1	x	x	35µM*	x
COC(=O)C1=C(C(=O)OC)SC(=C2C(=S)C(C)(C)N(C(=O)C(C)C)c3ccccc32)S1	-5%	u	u	1%
Cc1c(Cc2ccccc2)sc(NC(=O)Cc2ccccc2)c1C(N)=O	-6%	x	16µM*	x
CCC1(C)Nc2ccccc2C(=O)N1O (configuration not stated)	-5%	-8%	0.63µM*	u
O=C(NCCN1CCC(n2c(=O)[nH]c3ccccc32)CC1)c1cccc(F)c1	x	x	45µM*	x
COc1ccc(CNC(=O)C2CCN(c3nc4ccccc4o3)CC2)cc1	x	x	-11%	x
CCCC(=O)c1cc(O)c(O)cc1O	-3%	x	1.6µM*	x
COc1ccc(Nc2nc3ccccc3nc2NS(=O)(=O)c2ccc(Cl)cc2)c(OC)c1	x	x	-16%	x
Clc1c2ccccc2c(/C=N/N2CCCCC2)c2ccccc12	x	x	-4%	x
O=c1[nH]c(Nc2ccccc2)nc2nccc(-c3ccco3)c12	x	x	35µM*	x
SMILES	Glioma ERSR ind	Anesthetic bind	12-LOX inh	Chronic BCR inh
CC1(c2ccccc2)NC(=O)N(Cc2ncc(-c3ccccc3)o2)C1=O (configuration not stated)	x	x	18%	x
CC1=C(C(N)=O)C(c2cccnc2)n2nc(SCc3ccccc3F)nc2N1 (configuration not stated)	x	x	13%	x
O=S(=O)(NC[C@H]1O[C@@H](CO)[C@@H](O)[C@H]1N1CCN(c2ccccc2)CC1)c1ccc(F)cc1	x	x	22µM*	x
N#Cc1ccc(CCC(=O)O)cc1	x	x	28µM*	x
COCCNC(=O)c1ccc(OC2CCN(CCC(C)c3ccc(C)o3)CC2)c(Cl)c1 (configuration not stated)	x	x	44%	x
COc1ccc(/C=N/NC(=O)C(=O)/C=C2\NC3(CCCC3)Cc3ccccc32)cc1	-4%	-15%	-3%	u
C=CC[n+]1c(-c2ccc(Cl)cc2Cl)csc1Nc1c(C)n(C)n(-c2ccccc2)c1=O	-2%	-17%	u	u
Cc1ccc(NC(=O)c2nnc(SCC(=O)NCCC(C)C)s2)cc1	x	x	-48%	x
COc1ccccc1NC(=S)NCCC(c1ccccc1)c1ccccc1	-3%	71%	35µM*	9%
Oc1ccc(-c2nc(-c3cc4ccccc4o3)cs2)cc1	x	x	11µM*	x
COC(=O)Cn1c(C)c(/C=C/c2cc[n+](C)cc2)c2ccccc21	-5%	-5%	45µM*	1%
CC[n+]1c(/C=C/c2ccc(OC)c(OC)c2)ccc2ccccc21	0%	5%	7.9µM*	u
COc1ccc2c(c1)c(C(=O)CN(C)C)c(C)n2C	-3%	x	u	x
COc1cc(C=C2CN(C)C(=O)C2=O)ccc1O	-1%	x	u	x
COc1ccccc1-n1cnnc1SC(C)C(=O)c1ccc(F)cc1 (configuration not stated)	x	x	-25%	x
COC(=O)CN(C(=S)Nc1ccc(F)cc1)C1CC(=O)N(c2ccc(OC)cc2)C1=O (configuration not stated)	-5%	-8%	32µM*	-1%
COc1ccc(-c2noc(Nc3cc(OC)cc(OC)c3)n2)cc1	x	x	18µM*	x
Cc1ccc(CNC(=S)Nc2ccc3c(c2)c(=O)n(C)n3Cc2cccc(C(F)(F)F)c2)cc1	0%	x	18µM*	x
Nc1nnc(CC(=O)N/N=C/c2cc([N+](=O)[O-])cc(Br)c2O)s1	-4%	-22%	16µM*	0%
CCN1/C(=C\C=C(C(C)=O)C(C)=O)Sc2ccccc21	1%	u	-49%	-26%
C=CCNc1nc(-c2cc3ccccc3o2)cs1	-7%	-12%	50µM*	u
CCC(C)C(=O)OCCc1ccccc1 (configuration not stated)	x	x	-11%[176 µM]	x
COc1cccc(CC(=O)N2CCC(Cn3c(C)cnc3C3CCC3)CC2)c1	x	x	58%	x
CCOC(=O)c1cnc(SCC(=O)Nc2ccc(C)c(Cl)c2)nc1N	x	x	-16%	x
CCCCNC(=S)NCCN1CCCCC1	-6%	8%	u	1%
N#CCOc1ccccc1/C=C/C(=O)c1ccc(F)c(Cl)c1	x	x	-25%	x

Assay outcomes as filed in PubChem.
